Assay outcomes from PubChem BioAssay.
TIM10 inh = growth inhibitors of TIM10 yeast strain; S. cerevisiae TIM10 strain growth, BacTiter-Glo luminescence, 24 h; inhibition, % at 10 µM; 330,000 compounds, 1.4% hits; AID 463195;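 active = inhibition of 40% or more at the single tested concentration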;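 also: wild-type TIM10 isogenic control strain grown at permissive 25 °C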
tim23-1 inh = growth inhibitors of tim23-1 mutant yeast; S. cerevisiae tim23-1 growth, BacTiter-Glo luminescence, 24 h; inhibition, % at 20 µM; 330,000 compounds, 1.3% hits; AID 463212;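 active = growth inhibition of the mutant yeast at or above 50%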;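 also: temperature-sensitive mutant grown at 25 °C; plate controls were DMSO-treated mutant yeast for no effect and medium wells lacking yeast for full effect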
NALP1 inh = blocks the NALP1 inflammasome reconstituted in yeast. S. cerevisiae NALP1/ASC/caspase-1 growth, X-gal OD620, 72 h. inhibition, % at 10 µM. 280,000 compounds, 0.61% hits. AID 2071; in the data active = inhibition mostly above about 24%, no sharp cut-off; inactive = mostly below about 32%
tim10-1 inh = tim10-1 yeast growth inhibition; inhibition, % at 20 µM; AID 463190; S. cerevisiae tim10-1 ts strain growth, BacTiter-Glo, 24 h; 330,000 compounds, 2.2% hits;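 active = inhibition of at least 40%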;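 also: mutant grown at 25 °C; 0% = DMSO wells with yeast and 100% = wells holding no yeast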
V-ATPase pHluor = yeast V-ATPase proton transport regulation by pHLuorin. S. cerevisiae, pHLuorin cytosolic pH fluorescence. response, % at 10 µM. 350,000 compounds, 0.37% hits. AID 504577; in the data active = response mostly above about 7.3%, no sharp cut-off; inactive = mostly below about 5.4%; also: actives read high
NALP3 yeast inh = NALP3 inhibition in yeast. 330,000 compounds, 0.39% hits. inhibition, % at 10 µM. Yeast reconstituted NLRP3/ASC/caspase-1, beta-gal luminescence, 24 h;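 active = inhibition of 50% or more; inactive = inhibition below 50%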;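 also: plate controls were induced DMSO wells for no effect and uninduced yeast grown without galactose for full effect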
tim10-1 conf = confirmation of tim10-1 mutant yeast growth inhibitors; shares compounds with tim10-1 inh; S. cerevisiae tim10-1 ts strain growth, BacTiter-Glo, 24 h; inhibition, % at 20 µM; 7,400 compounds, 56% hits; AID 463213;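 active = inhibition of yeast growth at or above a set limit in either of two repeat tests at 20 µM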;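 also: tim10-1 mutant grown at permissive 25 °C to find synthetic lethal compounds; 0% = DMSO yeast wells and 100% = medium wells without yeast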
TIM10 conf = TIM10 yeast growth inhibition, confirmed; shares compounds with TIM10 inh; S. cerevisiae tim10 strain growth, BacTiter-Glo luminescence, 24 h; inhibition, % at 10 µM; 4,600 compounds, 63% hits; AID 463215;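 active = inhibition of yeast growth at or above a set limit in either of two replicates at 10 µM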;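 also: this counterscreen used the strain with wild-type TIM10; 0% = yeast with DMSO and 100% = medium wells lacking yeast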
* hit, by the source's call; . = no result shown. The list is not random: actives were taken first. Their share in the collection is about 4.2%.

SMILES	TIM10 inh	tim23-1 inh	NALP1 inh	tim10-1 inh	V-ATPase pHluor	NALP3 yeast inh	tim10-1 conf	TIM10 conf
CC(=O)c1c(-c2ccc(Cl)cc2Cl)noc1C	5	18	36	1	1	21	.	.
CCCn1cnc2cc(NCc3ccc(Br)cc3)ccc21	52*	45	0	43*	3	44	17	50*
Cc1ccc2nc(-c3cccc(S(=O)(=O)N4CCCC4)c3)cn2c1	8	26	-8	-7	2	-24	.	.
COc1cccc(-n2cnnn2)c1	-1	8	.	23	4	-4	.	.
CCOC(=O)CCC(=O)N(CCN(C(=O)CCC(=O)OCC)c1ccccc1)c1ccccc1	23	18	19	22	1	6	.	.
O=C(Nc1ccc(Oc2ccccc2)nc1)C1CCCCN1Cc1cccc(O)c1 (centres undefined)	-4	13	16	3	0	18	.	.
Cn1cccc1/C=C1\SC(=S)N(CC(=O)O)C1=O	.	.	28	.	1	.	.	.
COc1ccc(OC)c(C(=O)/C=C/c2cccnc2)c1	42*	33	4	48*	6	9	32*	34*
COc1ccccc1NC(=O)C1CCCN(c2ncnc3c2nc2n3CCCCC2)C1 (centres undefined)	9	15	13	19	-5	10	.	.
CC1CCCCC1NC(=O)Cn1c(CN2CCCCC2)nc2ccccc2c1=O (centres undefined)	7	27	-4	6	-5	22	.	.
Cc1nc(Nc2ccc(Cl)c(Cl)c2)sc1C(=O)Nc1ccccc1	53*	36	32	59*	0	38	32*	69*
O=C(Cc1cccs1)Nc1nc(-c2ccc(F)cc2F)cs1	52*	41	60	41*	-1	37	34*	41*
CN(C)c1nc2c(c(=O)[nH]c(=O)n2C)n1Cc1ccc(F)cc1	11	16	.	9	-3	22	.	.
N#C/C(=C/c1ccc(N2CCCCC2)o1)c1cccc(F)c1	46*	38	-4	55*	0	5	51*	28
CCOC(=O)N1CCN(C2=C(NS(=O)(=O)c3ccc(Br)cc3)C(=O)c3ccccc3C2=O)CC1	.	.	.	.	-2	.	.	.
CCOC(=O)/C(C#N)=C1/C=CN(Cc2ccccc2)C=N1	1	10	-4	4	3	0	.	.
S=C(NCCN1CCOCC1)N/N=C/c1c2ccccc2cc2ccccc12	42*	30	20	57*	5	-15	43*	-18
COc1ccccc1NC(=S)N/N=C/c1cccc(C)c1	32	20	23	33	-1	25	.	.
N/C(=N\OC(=O)c1ccc(Br)cc1)c1ccccc1	50*	40	4	55*	0	15	52*	67*
O=C1CC(Nc2ccc(N3CCOCC3)cc2)C(=O)N1c1ccccc1F (centres undefined)	-11	8	-52	9	-2	4	.	.
CCn1cc(C(=O)NCC2CCCO2)c2cc(OC)c(OC)cc2c1=O (centres undefined)	1	10	6	4	-2	6	.	.
CC(=O)c1cc(CC(=O)N2CCc3c([nH]c4ccccc34)C2c2ccccn2)cs1 (centres undefined)	-12	2	-18	-9	-2	9	.	.
COc1ccccc1/C=c1\sc2nc(-c3ccccc3OC)nn2c1=O	50*	47	13	49*	2	15	54*	24
CCNC(=S)NC(=NCc1cccnc1)Nc1nc(C)cc(C)n1	6	17	12	30	-3	17	.	.
CCOC(=O)C(C(=O)OCC)c1cc(Br)c2noc3c2c1C(=O)c1ccccc1-3	44*	46	28	42*	3	17	39*	27
SMILES	TIM10 inh	tim23-1 inh	NALP1 inh	tim10-1 inh	V-ATPase pHluor	NALP3 yeast inh	tim10-1 conf	TIM10 conf
CCNC(=S)N/N=C(\C)c1ccc2ccccc2c1	53*	35	7	42*	.	4	31*	38*
C(=C\c1nc(-c2ccccc2)no1)/c1ccccc1	8	7	41	-3	-2	10	.	.
c1csc(CSc2nc3ccccc3s2)c1	8	17	-11	6	-2	17	.	.
Cc1ccc(S(=O)(=O)NN=C2CC3CC2C2CCCC32)cc1 (centres undefined)	.	.	.	.	-2	.	.	.
CC(C)Cn1c(-c2csc3c2CCCC3)n[nH]c1=S	44*	40	-10	48*	3	21	20	40*
O=C(Nc1ccc(Br)cc1)c1cccn1-c1ncc(C(F)(F)F)cc1Cl	52*	47	0	47*	-2	17	43*	43*
CCCc1cc(=O)oc2cc(OCC(=O)N3CCc4ccccc43)ccc12	7	-3	14	-4	1	0	.	.
CCOC(=O)C(C(=O)OCC)C(Nc1cccc(Br)c1)c1ccccc1 (centres undefined)	53*	42	20	55*	4	44	37*	43*
Oc1ccc(/C=N/Nc2ccc(C(F)(F)F)cn2)cc1	48*	34	-80	44*	-3	-33	28	30
COc1ccc2c(c1OC)C(=O)N1N=C(c3ccc(Br)cc3)CC21 (centres undefined)	40*	40	27	48*	2	25	40*	-3
O=c1c2cc(F)ccc2sn1-c1ccccc1	47*	38	.	45*	1	18	56*	77*
COc1ccc(OC)c(S(=O)(=O)NC(N)=NCCc2ccccc2)c1	9	13	7	-7	-2	-18	.	.
CCOC(=O)N1[C@@H]2C=C(C)[C@@H]2[C@@H]2[C@@H](C)C(=O)N21	-2	-4	15	5	1	2	.	.
Cc1[nH]nc2c1-c1nc3ccccc3nc1C(C)(C)C2	44*	38	-4	44*	-2	-3	35*	25
C=C1C(=O)O[C@H]2C[C@H]1[C@@H](OC(C)=O)C/C(C)=C/CC/C(C)=C\CC[C@]2(C)O	.	.	.	.	-2	.	.	.
Cc1ccc(CSCC(=O)NCc2ccc(F)cc2)cc1	-7	21	1	16	-3	-1	.	.
COc1cc2c(cc1OC)C(c1cc(Br)ccc1F)N(C(=O)CCl)CC2 (centres undefined)	45*	46	7	42*	0	-10	40*	43*
Cc1ccccc1NC1=NC(=S)N(c2ccccc2)C12CCCCC2	50*	50	16	54*	-1	9	46*	-39
Cc1ccc(-n2sc3ccccc3c2=O)cc1S(=O)(=O)N1CCCCC1	57*	17	3	87*	-3	9	89*	76*
